# Screening data as filed in PubChem.
# Sampled rows, rich in hits. Any-hit rate of the full collection: about 2.4%.
# Pol kappa inh – DNA polymerase kappa (human) inhibition; AID 588579; 0.53% of 400,000 active; Q9UBT6; Potency, µM (titrated, usually from 107 µM), for the others: at the top dose activity, negative = inhibition, most hits filed as inhibitors; purified Pol kappa, fluorescent DNA synthesis assay, 10 min; also: % is scaled to controls: 0 for no effect and ±100 for the full control effect
#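 Enzyme at 10 nM met test compounds for 15 min at room temperature. Substrate addition (50 nM final) began the reaction, which was monitored by fluorescence at 0 and 10 min.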
# POLB inh – DNA polymerase beta (human) inhibition; Pol beta primer extension/strand displacement, fluorescence kinetic; Potency, µM (highest dose often 114 µM), for inactives: at the highest dose activity change, negative = inhibition, usual class: inhibitors; 1.3% of 340,000 active; AID 485314; also: % is scaled to controls: 0 for no effect and ±100 for the full control effect
#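 Human Pol beta at 10 nM; strand-displacement substrate 50 nM final. Compound exposure 15 min at room temperature before start, reaction 10 min at room temperature.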
# KAT2A inh – blocks human GCN5L2 histone acetyltransferase; GCN5L2 HAT assay, ThioGlo1 CoA-SH fluorescence; Potency, µM (series often up to 58.9 µM), for the others: top-dose activity change, negative = inhibition, usual class: inhibitors; AID 504327; Q92830; 0.21% of 390,000 active; also: % is scaled to controls: 0 for no effect and ±100 for the full control effect
#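 Free CoA generated was detected with ThioGlo1 (50uM) fluorescence at Ex340nm/Em540nm, read immediately and after 20 min at room temperature. Enzyme, 20 nM in HEPES pH 7.5 buffer, saw compounds 15 min before adding 75uM H3(1-25) peptide and 70uM acetyl-CoA.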
# POLI inh – DNA polymerase iota (human) inhibition | Q9UNA4 | Pol iota fluorescent replication assay, 10 min | Potency, µM (series often up to 115 µM), without a hit: at the top dose activity, negative = inhibition, hits mostly inhibitors | 1% of 390,000 active | AID 588590
#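 Pol iota at 10 nM preincubated 15 min with compounds at room temperature; reaction started with fluorescent substrate, 50 nM final. Fluorescence read kinetically at 0 and 10 min; buffer-only wells as negative control.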
# GLS inhibitor – blocks human kidney-isoform glutaminase activity. O94925. GLS enzymatic activity, qHTS titration. Potency, µM (highest dose often 45.5 µM), without a hit: at the highest dose activity change, negative = inhibition, actives largely listed as inhibitors. AID 624170. 0.21% of 410,000 active; also: % is scaled to controls: 0 for no effect and ±100 for the full control effect
# Target sequence (O94925 whole entry, looked up, canonical isoform): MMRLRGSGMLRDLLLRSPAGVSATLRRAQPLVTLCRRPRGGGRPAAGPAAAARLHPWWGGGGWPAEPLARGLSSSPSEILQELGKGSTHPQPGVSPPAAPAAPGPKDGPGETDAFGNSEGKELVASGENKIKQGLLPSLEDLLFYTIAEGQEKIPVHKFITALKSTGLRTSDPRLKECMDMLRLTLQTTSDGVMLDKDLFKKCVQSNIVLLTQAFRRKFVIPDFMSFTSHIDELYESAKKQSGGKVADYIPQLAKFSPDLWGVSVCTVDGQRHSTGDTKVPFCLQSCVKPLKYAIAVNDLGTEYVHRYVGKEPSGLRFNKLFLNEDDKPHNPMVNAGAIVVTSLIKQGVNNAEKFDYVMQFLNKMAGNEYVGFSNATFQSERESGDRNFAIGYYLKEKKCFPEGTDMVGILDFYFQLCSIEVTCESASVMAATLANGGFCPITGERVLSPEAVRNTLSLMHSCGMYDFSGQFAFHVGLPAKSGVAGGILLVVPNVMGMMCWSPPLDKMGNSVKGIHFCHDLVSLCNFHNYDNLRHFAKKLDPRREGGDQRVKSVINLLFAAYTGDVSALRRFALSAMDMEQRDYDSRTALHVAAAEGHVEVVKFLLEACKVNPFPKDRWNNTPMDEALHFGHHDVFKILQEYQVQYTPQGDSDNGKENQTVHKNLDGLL
#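 Enzyme dispensed in phosphate buffer (45 mM, pH 8.2, 0.02% Tween-20), compounds pinned in, then 1 mM L-glutamine solution and the glutamate oxidase–HRP–Amplex Red mix added; fluorescence read immediately and again after 30 min at room temperature.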
# POLH inh – blocks human DNA polymerase eta activity; 1.2% of 390,000 active; Q9Y253; Potency, µM (highest dose often 114 µM), for the others: at the highest dose activity change, negative = inhibition, usual class: inhibitors; recombinant Pol eta, fluorescent DNA replication assay; also: % is scaled to controls: 0 for no effect and ±100 for the full control effect
#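 Pol eta (10 nM) was preincubated with compounds for 15 min at room temperature, after which fluorescent replication substrate (50 nM final) was added to start the reaction. Fluorescence was read kinetically at 0 and 10 min.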
# * hit, by the source's call; ? = inconclusive; · = no result given; ! = not confirmed by another sample; [ ] = dose if it differs, or a comment. Calls follow the shape of the dose curve; as a rule, active = well fitted inhibition curve with a large enough effect; inconclusive = small, poorly fitted or top-dose-only effect, or another doubt; inactive = no such curve, though single readings can be large or run the other way. Potency is read from the fitted curve at half-maximal effect.
SMILES,Pol kappa inh,POLB inh,KAT2A inh,POLI inh,GLS inhibitor,POLH inh
Clc1cccc(Cc2c(-c3ccco3)nc3ccc(Br)cn23)c1,·,·,·,·,11.2µM*,·
NS(=O)(=O)c1ccc(CCNc2nc3c(-c4cccc(F)c4)nnn3c3ccc(Cl)cc23)cc1,2.8%,?,-9.6%,33.6%,-10.1%,89.1µM*
CC(C)c1ccc(/C=C2\C=Cc3ccccc32)cc1,-3.6%,·,·,27.4%,·,·
CC1=NNC(=O)C1Cc1ccccc1C (stereo unspecified),-16.5%,-17.8%,4.6%,73.6%,?,-1.5%
N#Cc1c2c(c(Cl)n3c1nc1ccccc13)CCCC2,3.9%,·,·,-13.9%,·,·
CCCNC(=O)c1ccc(Cn2cc(C(F)(F)F)ccc2=O)cc1,-23.4%,-2.2%,0.0%,89.1µM*,10.7%,-17.4%
Cc1ccc(NC(=O)CSc2nc(-c3ccccc3Cl)nc3cc(=O)[nH]n23)c(C)c1,-0.9%,?,0.2%,?,0.2%,-1.0%
CCOc1ccc(C2=Nn3c(nnc3-c3ccccc3OC)SC2)cc1,-4.7%,-0.5%,-0.5%,20.3%,7.5%,1.6%
CCOc1cc(Br)cc(C(c2c(C(=O)O)[nH]c3ccccc23)c2c(C(=O)O)[nH]c3ccccc23)c1O,?,?,?,-15.6%,3.4%,79.4µM*
Cc1c(C2(c3cc(C(C)C)c(O)c(Br)c3C)OS(=O)(=O)c3ccccc32)cc(C(C)C)c(O)c1Br,-27.1%,·,·,?,·,·
C/C(CC(=O)Nc1ccc2ccccc2c1)=N\NC(=O)c1ccc(O)c(O)c1,79.4µM*,3.55µM*,-11.3%,?,6.31µM*,?
COC(=O)c1ccccc1NC(=O)c1cnc(Nc2ccc(OC)cc2)c2ccccc12,-10.8%,3.0%,-11.1%,-27.9%,7.5%,-5.4%
Cc1ccc(S(=O)(=O)CC(=O)N(CCCN2CCOCC2)c2nc3c(F)cccc3s2)cc1,11.1%,·,-3.0%,28.5%,1.0%,-24.3%
Cc1ccc(CNc2ncnc3[nH]ncc23)o1,-12.4%,·,·,2.8%,·,·
O=C1NCc2c1c1c3ccccc3[nH]c1c1[nH]c3ccccc3c21,-22.4%,·,·,12.4%,·,·
CCOC(=O)c1c(NC(=O)C2CC(Cl)=CCC2C(=O)O)sc2c1CCCCC2 (stereo unspecified),-23.4%,35.5µM*,-27.8%,-1.5%,1.3%,-10.5%
CCOc1ccccc1NC(=O)COc1cccc2c(=O)n(CCOC)ccc12,1.0%[60.1 µM],0.6%,2.2%,28.5%,-4.0%,-15.9%
Cc1ccc(NC(=O)CN(C)C(=O)Cn2ncc(Cl)c(Cl)c2=O)cc1,-16.1%,?,10.3%,44.7µM*,4.7%,?
CCOc1ccc2oc(C(=O)Nc3nccs3)c(C)c2c1,-2.3%,·,-3.5%,19.9%,-1.4%,22.4µM*
Cc1nc2c(C(=O)NCCc3ccccc3)c[nH]n2c(=O)c1Cc1ccccc1F,-24.3%,?,?,79.4µM*,0.2%,3.0%
O=C(/C=C/c1ccco1)NCC(=O)N/N=C/c1ccc(Cl)cc1,-13.4%,2.1%,-3.8%,-23.7%,12.7%,-9.7%
COc1ccc(CCNC(=O)Cn2c(=O)nc(-c3ccccc3F)c3cc(Cl)ccc32)cc1OC,3.0%[60.1 µM],0.2%,-0.7%,2.7%,-7.3%,-12.4%
Clc1cccc(Cl)c1C1Nc2cccc3cccc(c23)N1,-39.3%,-59.0%,-9.6%,35.5µM*,18.1%,-4.3%
C=C(C)C1CC=C(C)/C(=N/NC(=O)CNc2ccc(OCC)cc2)C1 (stereo unspecified),0.2%,-1.6%,-10.3%,89.1µM*,0.6%,-2.8%
O=C(C[N+]12CCCc3cccc(c31)CCC2)c1ccc(Cl)c2ccccc12,-13.0%,·,·,29.2%,·,·
SMILES,Pol kappa inh,POLB inh,KAT2A inh,POLI inh,GLS inhibitor,POLH inh
CCOC(=O)C1CCN(S(=O)(=O)c2ccc3c(c2)CC(=O)N3C)CC1,-11.8%,-3.5%,-11.6%,14.1µM*,1.9%,?
CC[C@H](C)[C@@H]1NC(=O)[C@H](Cc2ccc(O)cc2)NC(=O)[C@@H](N)CSSC[C@@H](C(=O)N2CCC[C@H]2C(=O)N[C@@H](CC(C)C)C(=O)NCC(N)=O)NC(=O)[C@H](CC(N)=O)NC(=O)[C@H](CCC(N)=O)NC1=O,-9.9%[12 µM],·,3.4%,·,·,·
Cc1ccc(C(=O)c2cn(Cc3ccc(Cl)cc3)c3nc(C)ccc3c2=O)cc1,-13.9%,-29.5%,0.3%,7.1%,-5.6%,-8.4%
Cc1ncnc2nc[nH]c12,-11.4%,·,·,22.0%,·,·
CC1(C)S[C@@H]2C(C(=O)O)NC(=O)N2C1C(=O)O (stereo partly specified),-25.2%,·,·,-1.3%,·,·
Cc1cc(N2CCN(c3ccccc3F)CC2)nc2cc(O)ccc12,-17.9%,-0.3%,12.6µM*,33.1%,0.7%,?
Cc1ccc(S(=O)(=O)N2CCN(c3nc(-c4ncco4)nc4ccccc34)CC2)cc1,-18.7%,·,·,-15.3%,·,·
COC(=O)C1N2C(=O)[C@@H](NC(=O)COc3ccccc3)[C@H]2SC1(C)C (stereo partly specified),13.6%,·,·,79.4µM*!,-3.6%,-6.1%
Cc1cc(=O)n(CC(=O)NC(C)c2ccccc2)c2c1c(C)nn2-c1cccc(F)c1 (stereo unspecified),-41.4%,22.4µM*,0.2%,?,-13.9%,-5.0%
CCC1Sc2ccc(S(=O)(=O)CCC(=O)Nc3c(Cl)cc(OC)cc3OC)cc2NC1=O (stereo unspecified),-18.7%,79.4µM*,?,-7.2%,-14.9%,?
COc1ccc(/C=C(\C#N)c2nc3ccccc3[nH]2)cc1O,-34.1%,25.1µM*,-8.5%,?,-24.7%,79.4µM*
CCOc1ccccc1CNC(=O)c1cnc2sc(N3CCOCC3)nn2c1=O,-6.1%,1.6%,-5.7%,-26.1%,3.2%,-0.8%
Oc1ccccc1C1=Nc2ncnn2C(c2ccc(F)cc2)C1 (stereo unspecified),-7.5%,31.6µM*,-0.4%,1.9%,-4.7%,?
CCN(CC)CCN(C)c1ccc(/C=C/c2ccnc3ccccc23)cc1,-3.4%,·,·,-11.1%,·,·
COC(=O)c1ccc2c(c1)C(C)(C)C(/C=C/c1ccc(O)cc1)=[N+]2C,28.2µM*,?,-25.9%,25.1µM*,0.1%,16.5%
NC(=O)COC(=O)c1cc(-c2ccco2)nc2ccccc12,?,?,-5.3%,?,-14.0%,44.7µM*
O=C(Nc1ccccc1Cl)c1c(F)c(F)c(F)c(F)c1F,-13.7%,·,·,16.9%,-7.0%,-8.2%
CN1CCN(Cc2cc(COCc3ccccc3)c3cccnc3c2O)CC1,-1.1%,16.7%,-4.4%,141.3%,3.98µM*,-8.3%
